According to PubChem BioAssay (EPA / NIEHS):
The source made the active and inactive calls. How the source made its calls: active means hit-call score of the fitted dose curve at least 0.9, where 1 is the maximum; inactive means score below 0.9.

Key:
[1] = read-out: Interleukin-6 (IL6), IL6 (gene 3569); experiment: BSK_CASM3C_IL6: BioMAP Diversity Plus: CASM3C Assay for Interleukin-6 (IL6) Biomarker Activity for (AID 2283040); details: primary human coronary artery smooth muscle cells; actives raise or lower the signal
[2] = read-out: Tissue plasminogen activator (tPA), PLAT (gene 5327); experiment: BSK_BE3C_tPA: BioMAP Diversity Plus: BE3C Assay for Tissue plasminogen activator (tPA) Biomarker Activity (AID 2283041); details: primary human bronchial epithelial cells; actives raise or lower the signal;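 further: tPA level quantified by ELISA one day after compound addition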
Method in brief: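 Human primary bronchial epithelial cells were dosed with chemical and tPA biomarker levels measured by ELISA 24 hours later. Activity was fitted bidirectionally against DMSO as negative control and baseline.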

[3] = read-out: Interleukin-8 (IL8), CXCL8 (gene 3576); experiment: BSK_CASM3C_IL8: BioMAP Diversity Plus: CASM3C Assay for Interleukin-8 (IL8) Biomarker Activity (AID 2283042); details: primary human coronary artery smooth muscle cells; actives raise or lower the signal;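 further: IL-8 protein level quantified by ELISA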
[4] = read-out: Human Leukocyte Antigen - DR isotype (HLADR), HLA-DRA (gene 3122); experiment: BSK_CASM3C_HLADR: BioMAP Diversity Plus: CASM3C Assay for Human Leukocyte Antigen - DR isotype (HLADR) Biomarker Activity (AID 2283043); details: primary human coronary artery smooth muscle cells; actives raise or lower the signal;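 further: cell-surface HLA-DR protein level quantified by ELISA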
[5] = read-out: Macrophage colony-stimulating factor (MCSF), CSF1 (gene 1435); experiment: BSK_CASM3C_MCSF: BioMAP Diversity Plus: CASM3C Assay for Macrophage colony-stimulating factor (MCSF) Biomarker Activity (AID 2283044); details: primary human coronary artery smooth muscle cells; actives raise or lower the signal;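 further: M-CSF protein amount quantified by ELISA after 24 h exposure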
[6] = read-out: Low-density lipoprotein receptor (LDLR), LDLR (gene 3949); experiment: BSK_CASM3C_LDLR: BioMAP Diversity Plus: CASM3C Assay for Low-density lipoprotein receptor (LDLR) Biomarker Activity (AID 2283045); details: primary human coronary artery smooth muscle cells; actives raise or lower the signal;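 further: LDLR protein level on the cell surface quantified by ELISA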
[7] = read-out: Monocyte Chemoattractant Protein-1 (MCP1), CCL2 (gene 6347); experiment: BSK_CASM3C_MCP1: BioMAP Diversity Plus: CASM3C Assay for Monocyte Chemoattractant Protein-1 (MCP1) Biomarker Activity (AID 2283046); details: primary human coronary artery smooth muscle cells; actives raise or lower the signal;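 further: MCP-1 level quantified by ELISA 24 h after dosing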
[8] = BSK_CASM3C_Proliferation: Cell Proliferation Assessment in the BioMAP Diversity Plus: CASM3C Assay (AID 2283047); details: primary human coronary artery smooth muscle cells;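 further: sulforhodamine B total protein stain as relative cell number at 560 nm; sub-confluent cells exposed 48 h before staining; fitted both ways against DMSO so gain or loss of cell number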
[9] = read-out: Monokine induced gamma interferon (MIG), CXCL9 (gene 4283); experiment: BSK_CASM3C_MIG: BioMAP Diversity Plus: CASM3C Assay for Monokine induced gamma interferon (MIG) Biomarker Activity (AID 2283048); details: primary human coronary artery smooth muscle cells; actives raise or lower the signal;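 further: MIG protein level measured by ELISA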
[10] = read-out: serum amyloid A (SAA), SAA1 (gene 6288); experiment: BSK_CASM3C_SAA: BioMAP Diversity Plus: CASM3C Assay for serum amyloid A (SAA) Biomarker Activity (AID 2283049); details: primary human coronary artery smooth muscle cells; actives raise or lower the signal;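 further: SAA protein level quantified by ELISA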
[11] = BSK_CASM3C_SRB: Viability Assessment in the BioMAP Diversity Plus: CASM3C Assay (AID 2283050); details: primary human coronary artery smooth muscle cells;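 further: total protein by SRB staining as cytotoxicity measure in parallel cultures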
[12] = read-out: Thrombomodulin, THBD (gene 7056); experiment: BSK_CASM3C_Thrombomodulin: BioMAP Diversity Plus: CASM3C Assay for Thrombomodulin Biomarker Activity (AID 2283051); details: primary human coronary artery smooth muscle cells; actives raise or lower the signal;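 further: thrombomodulin protein level measured by ELISA 24 h after dosing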
[13] = read-out: Tissue Factor, F3 (gene 2152); experiment: BSK_CASM3C_TissueFactor: BioMAP Diversity Plus: CASM3C Assay for Tissue Factor Biomarker Activity (AID 2283052); details: primary human coronary artery smooth muscle cells; actives raise or lower the signal;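 further: cell surface tissue factor protein level read by ELISA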
[14] = read-out: Interferon-gamma inducible Protein 10 (IP10), CXCL10 (gene 3627); experiment: BSK_hDFCGF_IP10: BioMAP Diversity Plus: hDFCGF Assay for Interferon-gamma inducible Protein 10 (IP10) Biomarker Activity (AID 2283053); details: primary human foreskin fibroblasts; actives raise or lower the signal
Method in brief: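 Human foreskin fibroblast primary cells (hDFCGF system) were dosed with chemical and assayed at 24 h; IP-10 measured by ELISA. Activity fitted bidirectionally relative to DMSO negative control as baseline.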

[15] = read-out: Urokinase-type plasminogen activator receptor (uPAR), PLAUR (gene 5329); experiment: BSK_CASM3C_uPAR: BioMAP Diversity Plus: CASM3C Assay for Urokinase-type plasminogen activator receptor (uPAR) Biomarker Activity (AID 2283054); details: primary human coronary artery smooth muscle cells; actives raise or lower the signal;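 further: cell-surface uPAR protein level quantified by ELISA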
[16] = read-out: Vascular cell adhesion molecule 1 (VCAM1), VCAM1 (gene 7412); experiment: BSK_CASM3C_VCAM1: BioMAP Diversity Plus: CASM3C Assay for Vascular cell adhesion molecule 1 (VCAM1) Biomarker Activity (AID 2283055); details: primary human coronary artery smooth muscle cells; actives raise or lower the signal;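 further: VCAM-1 protein level quantified by ELISA on the cells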
[17] = read-out: Epidermal growth factor receptor (EGFR), EGFR (gene 1956); experiment: BSK_hDFCGF_EGFR: BioMAP Diversity Plus: hDFCGF Assay for Epidermal growth factor receptor (EGFR) Biomarker Activity (AID 2283057); details: primary human foreskin fibroblasts; actives raise or lower the signal
Method in brief: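 Primary human foreskin fibroblasts were exposed to compound for 24 h, after which cell-surface EGFR was quantified by ELISA. Activity was fitted bidirectionally against the DMSO negative control as baseline.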

[18] = read-out: Interleukin-8 (IL8), CXCL8 (gene 3576); experiment: BSK_hDFCGF_IL8: BioMAP Diversity Plus: hDFCGF Assay for Interleukin-8 (IL8) Biomarker Activity (AID 2283058); details: primary human foreskin fibroblasts; actives raise or lower the signal
Method in brief: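 IL-8 levels read by ELISA at 24 hours after dosing human skin fibroblast cultures. Parallel SRB staining assessed overt cytotoxicity, and gain or loss of signal was fitted against DMSO control.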

[19] = BSK_hDFCGF_Proliferation: Cell Proliferation Assessment in the BioMAP Diversity Plus: hDFCGF Assay (AID 2283059); details: primary human foreskin fibroblasts;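 further: curves fitted for both rise and fall of signal versus DMSO baseline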
Method in brief: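 Total protein read at 560 nm after 0.1% SRB staining of TCA-fixed human skin fibroblasts, […]. Activity is fitted in both directions relative to DMSO as baseline.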

[20] = read-out: Collagen III, COL3A1 (gene 1281); experiment: BSK_hDFCGF_CollagenIII: BioMAP Diversity Plus: hDFCGF Assay for Collagen III Biomarker Activity (AID 2283056); details: primary human foreskin fibroblasts; actives raise or lower the signal
Method in brief: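 ELISA readout of Collagen III in human dermal (foreskin) fibroblasts, taken 24 h post-treatment. Gain or loss relative to DMSO vehicle fitted in both directions.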

Measured: outcome

CSC(C)(C)C=NO
not listed: [20]
inactive: all other assays above

CN(C)C(=O)Cl
inactive: all assays above

O=C(O)C(F)(F)OC(F)(F)C(F)(F)OC(F)(F)C(=O)O
not listed: [20]
inactive: all other assays above

CCOS(=O)(=O)OCC
not listed: [14]
inactive: all other assays above

Cc1ccc(N)cc1N
not listed: [20]
inactive: all other assays above

c1ccc2c(c1)sc1ccccc12
not listed: [20]
inactive: all other assays above

O=C(O)C=CC(F)(C(F)(F)F)C(F)(F)F
not listed: [14]
inactive: all other assays above
